PubChem BioAssay AID1903 (Southern Research Specialized Biocontainment Screening …, 2009)
Among all 310,000 compounds or so, about 1,200 (0.39%) were called active. These entries were drawn from the full list. Measured potencies and affinities stand elsewhere. Values without a mark were called inactive. The rule behind the calls is not given here.

Biological target: Large T antigen (Simian virus 40) (UniProt P03070)
Experiment: TAg ATPase/helicase activity blockers – biochemical (AID 1903)
Conditions: SV40 large T antigen ATPase/helicase inhibition assay; at 20 µM; active compounds read high

Sequence of Large T antigen (Simian virus 40) (P03070 whole entry, looked up): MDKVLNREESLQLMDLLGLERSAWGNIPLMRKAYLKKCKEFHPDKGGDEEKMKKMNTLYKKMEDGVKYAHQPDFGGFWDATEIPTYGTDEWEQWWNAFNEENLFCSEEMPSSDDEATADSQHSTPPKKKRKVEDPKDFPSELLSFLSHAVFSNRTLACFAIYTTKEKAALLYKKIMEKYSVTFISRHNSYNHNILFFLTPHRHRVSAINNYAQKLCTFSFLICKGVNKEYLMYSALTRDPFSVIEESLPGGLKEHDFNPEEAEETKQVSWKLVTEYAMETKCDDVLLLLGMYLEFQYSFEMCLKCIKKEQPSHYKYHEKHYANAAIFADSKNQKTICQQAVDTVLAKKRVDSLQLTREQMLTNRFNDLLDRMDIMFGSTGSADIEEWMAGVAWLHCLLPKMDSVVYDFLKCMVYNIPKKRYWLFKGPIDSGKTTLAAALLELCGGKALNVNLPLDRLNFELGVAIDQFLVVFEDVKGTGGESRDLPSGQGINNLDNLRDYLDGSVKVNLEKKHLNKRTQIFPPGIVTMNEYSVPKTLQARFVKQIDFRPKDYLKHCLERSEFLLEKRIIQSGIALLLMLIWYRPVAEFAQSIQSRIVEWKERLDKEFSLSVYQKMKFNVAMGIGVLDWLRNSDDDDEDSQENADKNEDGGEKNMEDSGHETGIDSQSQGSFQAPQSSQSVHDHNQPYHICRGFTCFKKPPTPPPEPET

Structure (SMILES) | inhibition
CC(NC(=O)Cn1c(NCCO)nc2ccccc21)c1ccccc1 (stereo unspecified) | -0.56%
CCOc1ccc(C(=O)NC(C(=O)NCc2ccccc2OC)C(C)C)cc1 (stereo unspecified) | 20.8%
Cc1ccc(CNC(=O)c2ccccc2NC(=O)CN2CC(C)OC(C)C2)cc1 (stereo unspecified) | 2.54%
Cc1ccc(S(=O)(=O)N(C)C)cc1NC(=O)COC(=O)c1ccc2c(c1)NC(=O)CS2 | 2.57%
CC(CN1CCCCC1)OC(=O)c1ccc(Cl)cc1 (stereo unspecified) | -0.49%
Cc1[nH]c2ccccc2c1-c1csc(NC(=O)CN2CCOCC2)n1 | 35.5%
Cc1[nH]c2ccccc2c1-c1csc(NC(=O)CSCCO)n1 | 23.2%
Cc1ccc(CNC(=O)COC(=O)c2cc3c(s2)CCC(C)C3)cc1 (stereo unspecified) | 0.58%
C#CCOCCOCCOCCNc1nc(N2CCN(C(=O)Cn3cc(CCCN=C(N)N)nn3)CC2)nc(N2CCN(C(=O)[C@H](CCCCN)n3cc(CCCC)nn3)CC2)n1 | 10.3%
O=C(NC1CC1)c1scc2c1OCCO2 | -3.94%
COC(C(=O)Nc1ccc(NC(=O)C(OC)c2ccccc2)cc1)c1ccccc1 (stereo unspecified) | 0.71%
COc1ccc(CNC(=O)C/C(C)=N/NC(=O)Cc2ccc(OC)c(OC)c2)cc1 | 9.86%
COc1cc(NC(=O)C/C(C)=N/NC(=O)C(OC)c2ccccc2)c(OC)cc1Cl (stereo unspecified) | 7.44%
COc1ccc(CC(=O)N/N=C(\C)CC(=O)Nc2ccc3c(c2)OCCO3)cc1OC | 8.47%
CC(=O)NC(C)Cc1cn(Cc2ccccc2)c2ccccc12 (stereo unspecified) | 19.1%
COC(=O)c1sc(NC(=O)c2cccc([N+](=O)[O-])c2)c(C(N)=O)c1C | 9.65%
Cc1ccccc1CNCCCSc1ncccn1 | 11.1%
COc1ccc(CN2CCCCCC2)c(C)c1C | 12.7%
CC(C)(C)c1cc2nc(N)nc(N)n2n1 | 8.32%
O=C(Nc1ccccc1Cl)c1ccc(COc2ccc3c(c2)CCC3)cc1 | 20.5%
CN(C(=O)CC(NC(=O)c1ccccc1Cl)c1ccccc1)c1ccccc1 (stereo unspecified) | 12.8%

Structure (SMILES) | inhibition
COc1cc2cccc(OC)c(=O)c2c(O)c1OC | 2.12%
COc1cc2ccc3c(CCN(C)C)cc(OC)c(OC)c3c2cc1OC | 6.37%
CC(=O)Nc1ccc(S(=O)(=O)Oc2ccccc2N2CCCCC2)cc1 | 2.71%
CCOc1cc(/C=N/NC(=O)C2CCCC2)ccc1O | 36.2%
COc1cc(/C=N/n2cnnc2)ccc1OC(=O)c1ccco1 | 24.8%
COc1cc(/C=N/n2cnnc2)ccc1OC(=O)c1cccnc1 | 27.4%
COc1ccccc1/C=N/NC(=O)CC(=O)NCCc1ccccc1 | 9.39%
CCOc1ccc(/C=N\NC(=O)CC(=O)NCCc2ccccc2)cc1 | 4.85%
Cc1ccc(/C=N\NC(=O)CC(=O)NCCc2ccccc2)cc1 | 7.24%
CCOc1cc(/C=N/NC(=O)C(=O)N/N=C/c2ccc(O)c(OCC)c2)ccc1O | 8.63%
COc1ccc(/C=N/NC(=O)CC(=O)NCCc2ccccc2)cc1OC | -5.15%
CC(Nc1c[nH]c(=O)[nH]c1=O)c1ccccc1 (stereo unspecified) | 28.4%
N#CC1=C(N)N2C(=C(C#N)C13CCCCC3)SC1CCCCC12O (stereo unspecified) | 2.16%
CCc1cc(Cn2nc(-c3ccccc3)cc2C(=O)NCc2ccccc2OC)on1 | 2.01%
COc1ccccc1CC(NC(C)=O)C(=O)N1CCN(C(=O)Nc2ccccc2Cl)CC1 (stereo unspecified) | 11.4%
Cc1ccc(NC(=O)c2ccc3nsnc3c2)c(C)c1 | 3.08%
O=C(NC(C1CC1)C1CC1)C1CCC(=O)N(CCCN2CCCC2=O)C1 (stereo unspecified) | 8.58%
FC(F)(F)c1cccc(Nc2nc(N3CCOCC3)nc(N3CCOCC3)n2)c1 | 6.77%
COc1ccc(/C=C2\CCC(C3CCCC3)C2=O)c(OC)c1OC (stereo unspecified) | 15.3%
Cc1ccc(S(=O)(=O)Nc2ccc(Oc3cccnc3)nc2)cc1 | 9.11%
CC(=O)Nc1ccc(SC[C@H](c2ccccc2)N2CCN(CCc3ccccc3)CCC2=O)cc1 | 16.3%

Structure (SMILES) | inhibition
COc1ccc(-c2nnc(-c3cc4ccccc4oc3=O)o2)cc1 | -1.16%
O=C(C1CCCN(Cc2cccc(Cl)c2)C1)N1CCCCC1 (stereo unspecified) | 2.11%
COc1cc(SC)ccc1C(=O)Nc1ncc(Cl)cc1Cl | -2.54%
CNC(=S)N/N=C/c1cn(CCOc2ccc(OC)cc2)c2ccccc12 | 6.11%
Cc1c(CN(C)C)c2c(n1Cc1ccccc1)C(=O)c1ccccc1-2 | 2.92%
CCOc1cc(/C=N/n2cnnc2)cc(Br)c1O | 23.3%
CCOc1cc(/C=N/n2c(C)nnc2C)ccc1O | 27.2%
Clc1ccccc1Cn1nc(-c2ccccc2)nc1-c1ccccc1 | 1.23%
Cn1ccnc1SCC(=O)Nc1cc(C(F)(F)F)ccc1N1CCOCC1 | 7.01%
COC(=O)c1ccc2c(=O)n(-c3ccc(OC)cc3)c(=S)[nH]c2c1 | 6.42%
O=C(COC(=O)CCC1CCCC1)NCc1ccc(Cl)cc1 | 17.3%
COC(=O)c1cn(CCOc2ccccc2F)c2ccccc12 | 1.53%
O=[N+]([O-])c1cn(Cc2ccc(Cl)cc2)cn1 | 1.06%
CCOc1cc(/C=C2\C(=O)N(c3cccc(C(F)(F)F)c3)C(=O)c3ccccc32)ccc1O | 9.18%
Cc1cccc(N2C(=O)/C(=C\c3ccc(C(=O)O)cc3)c3ccccc3C2=O)c1 | 36.5%
CC(C)c1nnc(NC(=O)c2cccnc2)s1 | 2.86%
O=C(Nc1ccccc1)NC1(C(=O)N2CCC(O)CC2)CCCCC1 | 4.76%
OC1CCN(C(=S)Nc2ccc(Oc3ccccc3)cc2)CC1 | -15.6%
C/C(=N\NC(=O)C(C)Sc1ccccc1)C(C)(C)C (stereo unspecified) | 17.5%
